We go through 53 compounds from PubChem BioAssay AID624296 (National Center for Advancing Translational Sciences (NCATS), 2012).

Out of some 350,000 compounds screened, about 9,900 (2.8%) were called active. About 15% were inconclusive and are not listed. For the sample, actives were picked, then their nearest neighbours and some compounds at random. Values without a mark were called inactive. Calls come from the whole dose curve; as a rule, active = well fitted activation curve with a large enough effect; inconclusive = small, poorly fitted or top-dose-only effect; inactive = no such curve, though single readings can be large or run the other way.
Potency is the fitted concentration of half-maximal effect.

A short description of the assay: A quantitative high throughput screen for small molecules that induce DNA re-replication in MCF 10a normal breast cells. For activity, positive = re-replication: % of control where 0% means no effect. Note: nearly all actives have a fitted effect of over 50% in size. To be noted: MCF 10A DNA re-replication, Hoechst nuclear intensity, 48 h; series mostly up to 46.1 µM; activity, positive = re-replication: at the top concentration.
Turning to `COc1cc(/C=C(\C#N)C(=O)Nc2ccc3ccccc3c2)c([N+](=O)[O-])cc1OC`, the “activity, positive = re-replication” value was 15.9%.
On the same count and under the same terms, the figure for `COc1ccc(Nc2nnc(C)c3ccccc23)cc1` is -4.32%.
In the case of `O=C(COC(=O)Cc1ccc([N+](=O)[O-])cc1)NC1CCCCCC1`, the “activity, positive = re-replication” value was -3.78%.
For the compound `Cc1cc(C)n(-c2ccc(Cl)c(C(=O)O)n2)n1`, the “activity, positive = re-replication” value was 3.83%.
With `COc1ccc2c(c1)C=CC1(O2)N(CCO)c2ccccc2C1(C)C` (stereo not drawn), the Potency is 20.6 µM (active).
As to `Cc1cccc(NC(=O)c2sc3nc4c(c(-c5ccco5)c3c2N)CCC4)c1`, the Potency was 13 µM (active).
On to `COc1ccc(C(=O)NCC2CCCCC2)cc1S(=O)(=O)N1CCCC1`, for which the “activity, positive = re-replication” value is -4.77%.
Still for that read-out and setting: the figure for `CCC1CCCCN1C(=S)NC(=O)c1ccco1` (stereo not drawn) is 11.7%; for `N#Cc1c(-c2ccccc2)cc(-c2ccccc2)nc1SCC(=O)O` it is -3.28%; for `Cc1ccccc1N1CCN(C(=O)c2cccnc2)CC1` it is 1.77%.
`CCC(CO)Oc1cc(NC(=O)c2ccc(Cl)cc2)c2ncn(C(C)C)c2c1` (stereo not drawn): the “activity, positive = re-replication” value is 0.301%.
On to `O=C(Nc1nnc(SCc2c(Cl)cccc2Cl)s1)c1cccc([N+](=O)[O-])c1`, for which the “activity, positive = re-replication” value is 21%.
Same read-out and setting: then `Cc1ccn2c(=O)c(NC(=O)c3cccc4ccccc34)c(C)nc2c1`, with 3.52%.
Take `O=C(OCC(=O)N1CCCCCC1)c1ccc(Cl)nc1`: the “activity, positive = re-replication” value is 0.256%.
With `CC1=CC(C)(C)Nc2ccc(OC(=O)CN3C(=O)C4CCCCC4C3=O)cc21` (stereo not drawn), the Potency was 7.31 µM (active).
`O=C(Nc1ccc(F)cc1)C1CCN(C(=O)c2ccc([N+](=O)[O-])cc2)CC1`: the “activity, positive = re-replication” value was 11.3%.
The same measure, in the same setting: then `CCCN(C(=O)COC(=O)CNS(=O)(=O)c1ccc(NC(C)=O)cc1)C1CCS(=O)(=O)C1` (stereo not drawn), with -8.12%; and `Cc1ccc(S(=O)(=O)N(C)CC(=O)NCC(c2ccc(F)cc2)N2CCOCC2)cc1` (stereo not drawn), with -1.57%.
Take `CSc1nc2ccccc2c(=O)n1Cc1ccc(F)cc1`: the “activity, positive = re-replication” value is -0.253%.
Consider `CC1CCCCC1NC(=O)NC(=O)COC(=O)C1=NN(c2ccccc2)C(=O)CC1` (stereo not drawn), for which the “activity, positive = re-replication” value is 3.38%.
With `CCOc1ccccc1NC(=S)C(=C([O-])c1ccc2c(c1)OCCO2)[n+]1ccc(CC)cc1`, the Potency is 2.59 µM (active).
For the compound `O=C(Nc1cccc(F)c1)c1cc(-c2ccco2)nc2ccccc12`, the “activity, positive = re-replication” value is 6.3%.
Regarding `COc1ccc(CCn2c(=N)c(C(=O)NCc3ccco3)cc3c(=O)n4cccc(C)c4nc32)cc1`, the Potency was 18.4 µM (active).
As to `O=C(CCc1nnc(Cc2ccc3c(c2)OCO3)o1)NCCc1ccccc1Cl`, the Potency was 20.6 µM (active).
Turning to `CC1CCN(C(=S)NC(=O)c2ccccc2Br)CC1`, the “activity, positive = re-replication” value is 5.23%.
Still for that read-out and setting: the figure for `CCOC(=O)N/N=C/c1cn(Cc2ccccc2Cl)c2ccccc12` is 3.11%; for `Cc1noc(C)c1S(=O)(=O)N(C)C[C@H]1Oc2ccc(NC(=O)C3CCCCC3)cc2C(=O)N([C@H](C)CO)C[C@@H]1C` it is 26.5%; for `NC(CSC1(c2ccccc2)c2ccccc2-c2ccccc21)C(=O)O` (stereo not drawn) it is 1.81%.
Consider `CCOC(=O)c1c(NC(=O)CNC2CCCc3ccccc32)sc(C(N)=O)c1C` (stereo not drawn), for which the Potency is 16.4 µM (active).
In the case of `CC(=O)n1cc([C@H]2C=C(C(=O)N3CCOCC3)O[C@@H](OCc3ccc(CO)cc3)C2)c2ccccc21`, the “activity, positive = re-replication” value was -18.7%.
Turning to `COc1ccc(C(=O)NC2CCCc3c2cnn3-c2cccc(C)c2C)c(OC)n1` (stereo not drawn), the Potency was 18.4 µM (active).
With `Cc1ccccc1C1CC(c2cccs2)=NN1S(C)(=O)=O` (stereo not drawn), the “activity, positive = re-replication” value was -23.5%.
The same measure, in the same setting: the figure for `CC1CCCC(NC(=O)c2cc(-c3ccncc3)nc3ccccc23)C1C` (stereo not drawn) is 182%.
On the same count and under the same terms, the figure for `O=C(Cc1ccc([N+](=O)[O-])cc1)NCCc1ccc2c(c1)OCO2` is 1.24%; for `Cc1cc(C)cc(NC(=O)C(c2ccccc2)N2CCN(CC(=O)N3CCCC3)CC2)c1` (stereo not drawn) it is 0.469%; for `CCOC(=O)/C=c1\s/c(=C\c2ccccc2OC)c(=O)n1CC(=O)N1CCOCC1` it is 1.44%.
Take `Cc1cnc(NC(=O)CSc2nnc(-c3ccc(Cl)cc3Cl)n2N)s1`: the “activity, positive = re-replication” value is -3.27%.
On to `O=c1oc2ccccc2cc1-c1cn(-c2ccccc2)c(=S)[nH]1`, for which the Potency is 5.8 µM (active).
In the case of `Cc1ccc(Cn2c(C)c3cnn(CC(=O)NCCN4CCOCC4)c(=O)c3c2C)cc1`, the “activity, positive = re-replication” value was -2.54%.
The same measure, in the same setting: then `CC1(c2ccccc2)NC(=O)N(CC(=O)N2CC(=O)Nc3ccccc32)C1=O` (stereo not drawn), with 0.732%.
On the same count and under the same terms, the figure for `O=C(NN=Cc1ccccc1)c1ccccc1` is 2.48%.
For `COc1cc(NS(=O)(=O)c2ccc(NC(=S)NC(=O)c3ccccc3)cc2)nc(OC)n1`, the “activity, positive = re-replication” value is -1.53%.
The same measure, in the same setting: the figure for `CCC1(C)Cc2c(sc3nc(SC)nc(N)c23)CO1` (stereo not drawn) is -0.174%; for `Cc1ccc(S(=O)(=O)N(C)c2ccc(OCC(=O)OCc3ccc(C#N)cc3)cc2)cc1` it is -2.84%.
Regarding `COc1ccc(/C=N/NC(=O)Nc2ccc3nsnc3c2)c(OC)c1`, the Potency was 13 µM (active).
Regarding `CCOc1cc(N2CCOCC2)c(OCC)cc1NC(=O)c1cc(C)nc2ccccc12`, the “activity, positive = re-replication” value is 4.26%.
Same read-out and setting: then `O=C(CN1CCCSc2ccccc21)N1CCN(S(=O)(=O)c2ccccc2)CC1`, with 13.1%; and `O=C(OCc1ccccc1)c1ccc(O)cc1`, with 0.461%.
Consider `COc1ccc(OC)c(CN2CCN(C(=O)CNC(=O)c3cc(C)cc(C)c3)CC2)c1`, for which the “activity, positive = re-replication” value is 15%.
Still for that read-out and setting: the figure for `Cc1noc(C)c1C(=O)OC(C)C(=O)Nc1ccc2c(c1)OCO2` (stereo not drawn) is -1.99%.
As for `CC(=O)Nc1ccc(Nc2cc(C)nc(Nc3ccc(NC(C)=O)cc3)n2)cc1`, the “activity, positive = re-replication” value is 3.9%.
Still for that read-out and setting: then `O=C(COC(=O)c1c(Cl)cccc1Cl)Nc1cccc(S(=O)(=O)NC2=NCCCCC2)c1`, with 3.95%; and `C=CCN1C=C(C(=O)c2ccccc2)C(=O)CC1`, with -10.9%.
